38 compounds from PubChem BioAssay (Tox21) can be followed below.

SMILES strings stand for the structures. Records with an inconclusive call do not appear. Entries that show only a call come without a potency. The source made the active and inactive calls. Calls follow the shape of the dose curve; as a rule, active = well fitted curve in the direction sought with a large enough effect in the repeat runs; inconclusive = weak or mixed curves; inactive = no such curve, though single readings can be large; an effect the other way counts as inactive or inconclusive.

A short description of the first experiment: qHTS assay to identify small molecule antagonists of the estrogen related receptor (ERR) signaling pathway - cell viability counter screen (AID 1224818). Also: potency is read from the fitted curve at half-maximal effect. The settings on record: ERR reporter cell line viability counter screen; series mostly up to 46.1 µM. Put shortly: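 Viability of ERR cells, CellTiter-Fluor fluorescence; 17.5 h compound exposure at 37 C, DMSO vehicle; 30 min reagent incubation at 37 C/5% CO2.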
(Quantitative high-throughput screening tests each substance at several concentrations.)
Turning to `O=C1C2C=CC=CC2=NC(=S)N1CCN1CCC(=C(c2ccc(F)cc2)c2ccc(F)cc2)CC1` (stereo unspecified), the Potency entry was “inactive”.
Same read-out and setting: as for `CCc1ccc2c(-c3cccc(Cl)c3)nc(=O)n(CC)c2n1`, the entry is “inactive”; as for `Cn1cc(C(F)(F)F)nc1-c1ccc(OCC(O)CNCCOc2ccc(O)c(C(N)=O)c2)cc1` (stereo unspecified), “inactive”.
Same read-out and setting: as for `COc1ccccc1N1CCN(CCN(C(=O)C2CCCCC2)c2ccccn2)CC1`, the entry is “inactive”; as for `O=c1ccc2c(OCCCCc3ccccc3)c3ccoc3cc2o1`, “inactive”; as for `Fc1ccc2[nH]c(CN3CCN(c4ccccn4)CC3)cc2c1`, “inactive”.
Still for that read-out and setting: the value for `O=C(Nc1ccncc1)c1cc([N+](=O)[O-])ccc1Cl` was “inactive”.
`CC[n+]1c(/C=C/C=C2/N(C)c3ccccc3C2(C)C)sc2ccccc21`: the Potency is 9.08 µM (active).
The same measure, in the same setting: the value for `C[C@@]1(C2CCCC2)Cc2cc(OCC(=O)O)c(Cl)c(Cl)c2C1=O` was “inactive”; that for `CN1CCC2(CCN3CCc4c(oc5ccccc45)C3C2)N(C)C1=O` (stereo unspecified) was “inactive”.
The same measure, in the same setting: as for `C[C@@H](CN1CCC(Cc2ccccc2)CC1)[C@@H](O)c1ccc(O)cc1`, the entry is “inactive”; as for `c1ccc(C(NCCNC(c2ccccc2)c2ccccc2)c2ccccc2)cc1`, “inactive”; as for `COc1cc2c(cc1O)CC[C@@H]1[C@@H]2CC[C@]2(C)[C@@H](O)CC[C@@H]12`, “inactive”.
In the case of `O=C(O)c1ccccc1Nc1ccccc1`, the Potency result is “inactive”.
Same read-out and setting: as for `O=C(Nc1ccc2c(c1)CCN(Cc1ncn[nH]1)C2)c1ccccc1-c1ccc(C(F)(F)F)cc1`, the entry is “inactive”; as for `S=C(S)N1CCCC1`, “inactive”.
Still for that read-out and setting: the value for `COc1cc2nc(N3CCCN(C)CC3)nc(NC3CCN(Cc4ccccc4)CC3)c2cc1OC` was 24.6 µM (active).
As to `OCc1ccc(-c2nn(Cc3ccccc3)c3ccccc23)o1`, the Potency result is “inactive”.
Same read-out and setting: as for `O=C(CCSCc1ccco1)NNC(=O)N1Cc2ccccc2Oc2ccc(Cl)cc21`, the entry is “inactive”.
Still for that read-out and setting: as for `COC(=O)[C@H](NC(=O)c1cc(-c2ccccc2)nc2ccccc12)c1ccccc1`, the entry is “inactive”; as for `CC(C)(C)[C@]1(O)CCN2C[C@H]3c4ccccc4CCc4cccc(c43)[C@@H]2C1`, “inactive”; as for `O=C(CCc1ccncc1)NNC(=O)N1Cc2ccccc2Oc2ccc(Cl)cc21`, “inactive”.
Still for that read-out and setting: as for `COc1ccccc1N1CCN(CCN(C(=O)c2ccc(F)cc2)c2ccccn2)CC1`, the entry is “inactive”; as for `CC(C)(C)c1ccc(/C=C/C(=O)Nc2ccc3c(c2)OCCO3)cc1`, “inactive”.
Regarding `NC(N)=NCc1cccc(I)c1`, the Potency result was “inactive”.
The same measure, in the same setting: the value for `CCN(CC)CCCCCCCCOC(=O)c1cc(OC)c(OC)c(OC)c1` was “inactive”.
Still for that read-out and setting: the value for `CN1CCc2cccc3c2C1Cc1ccc(O)c(O)c1-3` (stereo unspecified) was “inactive”; that for `O=C1NC(c2cccc([N+](=O)[O-])c2)=CCN1c1ccccc1O` was “inactive”.
The same measure, in the same setting: as for `COc1cccc(OC)c1OCCNCC1CSc2ccccc2O1` (stereo unspecified), the entry is “inactive”.
`N=C(N)c1ccc(OCCCCCOc2ccc(C(=N)N)cc2)cc1` (tested in a mixture with another compound): the Potency result was “inactive”.
Still for that read-out and setting: as for `C[C@]12C=CC(=O)C=C1CC[C@@H]1C2=CC[C@]2(C)[C@@H](C(=O)CN3CCN(c4cc(N5CCCC5)nc(N5CCCC5)n4)CC3)CC[C@@H]12`, the entry is “inactive”.
The same measure, in the same setting: the value for `COc1ccc(NC(=O)c2ccc(-c3ccc(-c4noc(C)n4)cc3C)cc2)cc1N1CCN(C)CC1` was “inactive”.
The same measure, in the same setting: the value for `O=c1cc(N2CCOCC2)oc2c(-c3ccccc3)cccc12` was “inactive”.
For `COCCOc1cc2ncnc(Cl)c2cc1OCCOC`, the Potency entry was “inactive”.
Regarding `COc1ccccc1N1CCN(CCN2C(=O)CC3(CCCC3)CC2=O)CC1`, the Potency result is “inactive”.
The same measure, in the same setting: as for `Nc1nc(Cl)nc2c1ncn2[C@@H]1O[C@H](COP(=O)(O)OP(=O)(O)OP(=O)(O)O)C(O)[C@H]1O` (stereo partly specified), the entry is “inactive”; as for `CCC1(O)CC2CN(CCc3c([nH]c4ccccc34)[C@@](C(=O)OC)(c3cc4c(cc3OC)N(C)C3[C@]45CCN4CC=C[C@@](CC)([C@@H](OC(C)=O)[C@]3(O)C(=O)OC)[C@H]45)C2)C1` (stereo partly specified), “inactive”.
On the same count and under the same terms, the value for `Nc1nc2ccc(Cl)cc2c2nc(-c3ccco3)nn12` was “inactive”.

A short description of another experiment: qHTS assay to identify small molecule agonists of the estrogen related receptor (ERR) signaling pathway (AID 1224820). The settings on record: ERR reporter cell line, luciferase agonist mode; series mostly up to 46.1 µM. Put shortly:
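Luminescence readout (One-Glo, 30 min RT) from NTP-supplied ERR cell line exposed to compounds for 18 h at 37 C. Cells seeded 2,000 per well and pre-incubated 6 h before pin-tool compound transfer.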
With `O=C1C2C=CC=CC2=NC(=S)N1CCN1CCC(=C(c2ccc(F)cc2)c2ccc(F)cc2)CC1` (stereo unspecified), the Potency entry was “inactive”.
The same measure, in the same setting: as for `CCc1ccc2c(-c3cccc(Cl)c3)nc(=O)n(CC)c2n1`, the entry is “inactive”; as for `Cn1cc(C(F)(F)F)nc1-c1ccc(OCC(O)CNCCOc2ccc(O)c(C(N)=O)c2)cc1` (stereo unspecified), “inactive”.
Same read-out and setting: as for `COc1ccccc1N1CCN(CCN(C(=O)C2CCCCC2)c2ccccn2)CC1`, the entry is “inactive”; as for `O=c1ccc2c(OCCCCc3ccccc3)c3ccoc3cc2o1`, “inactive”.
Same read-out and setting: as for `Fc1ccc2[nH]c(CN3CCN(c4ccccn4)CC3)cc2c1`, the entry is “inactive”; as for `O=C(Nc1ccncc1)c1cc([N+](=O)[O-])ccc1Cl`, “inactive”.
As to `CC[n+]1c(/C=C/C=C2/N(C)c3ccccc3C2(C)C)sc2ccccc21`, the Potency entry was “inactive”.
Consider `C[C@@]1(C2CCCC2)Cc2cc(OCC(=O)O)c(Cl)c(Cl)c2C1=O`, for which the Potency entry was “inactive”.
Still for that read-out and setting: as for `CN1CCC2(CCN3CCc4c(oc5ccccc45)C3C2)N(C)C1=O` (stereo unspecified), the entry is “inactive”; as for `C[C@@H](CN1CCC(Cc2ccccc2)CC1)[C@@H](O)c1ccc(O)cc1`, “inactive”; as for `c1ccc(C(NCCNC(c2ccccc2)c2ccccc2)c2ccccc2)cc1`, “inactive”.
In the case of `COc1cc2c(cc1O)CC[C@@H]1[C@@H]2CC[C@]2(C)[C@@H](O)CC[C@@H]12`, the Potency entry is “inactive”.
For `O=C(O)c1ccccc1Nc1ccccc1`, the Potency result was “inactive”.
`O=C(Nc1ccc2c(c1)CCN(Cc1ncn[nH]1)C2)c1ccccc1-c1ccc(C(F)(F)F)cc1`: the Potency result was “inactive”.
On the same count and under the same terms, as for `S=C(S)N1CCCC1`, the entry is “inactive”; as for `COc1cc2nc(N3CCCN(C)CC3)nc(NC3CCN(Cc4ccccc4)CC3)c2cc1OC`, “inactive”; as for `OCc1ccc(-c2nn(Cc3ccccc3)c3ccccc23)o1`, “inactive”.
On the same count and under the same terms, the value for `O=C(CCSCc1ccco1)NNC(=O)N1Cc2ccccc2Oc2ccc(Cl)cc21` was “inactive”.
On the same count and under the same terms, the value for `COC(=O)[C@H](NC(=O)c1cc(-c2ccccc2)nc2ccccc12)c1ccccc1` was “inactive”; that for `CC(C)(C)[C@]1(O)CCN2C[C@H]3c4ccccc4CCc4cccc(c43)[C@@H]2C1` was “inactive”; that for `O=C(CCc1ccncc1)NNC(=O)N1Cc2ccccc2Oc2ccc(Cl)cc21` was “inactive”.
Consider `COc1ccccc1N1CCN(CCN(C(=O)c2ccc(F)cc2)c2ccccn2)CC1`, for which the Potency entry was “inactive”.
Still for that read-out and setting: as for `CC(C)(C)c1ccc(/C=C/C(=O)Nc2ccc3c(c2)OCCO3)cc1`, the entry is “inactive”.
Same read-out and setting: the value for `NC(N)=NCc1cccc(I)c1` was “inactive”; that for `CCN(CC)CCCCCCCCOC(=O)c1cc(OC)c(OC)c(OC)c1` was “inactive”; that for `CN1CCc2cccc3c2C1Cc1ccc(O)c(O)c1-3` (stereo unspecified) was “inactive”.
Still for that read-out and setting: the value for `O=C1NC(c2cccc([N+](=O)[O-])c2)=CCN1c1ccccc1O` was “inactive”.
For `COc1cccc(OC)c1OCCNCC1CSc2ccccc2O1` (stereo unspecified), the Potency entry was “inactive”.
The same measure, in the same setting: as for `N=C(N)c1ccc(OCCCCCOc2ccc(C(=N)N)cc2)cc1` (tested in a mixture with another compound), the entry is “inactive”.
The same measure, in the same setting: as for `C[C@]12C=CC(=O)C=C1CC[C@@H]1C2=CC[C@]2(C)[C@@H](C(=O)CN3CCN(c4cc(N5CCCC5)nc(N5CCCC5)n4)CC3)CC[C@@H]12`, the entry is “inactive”; as for `COc1ccc(NC(=O)c2ccc(-c3ccc(-c4noc(C)n4)cc3C)cc2)cc1N1CCN(C)CC1`, “inactive”.
Same read-out and setting: the value for `O=c1cc(N2CCOCC2)oc2c(-c3ccccc3)cccc12` was “inactive”; that for `COCCOc1cc2ncnc(Cl)c2cc1OCCOC` was “inactive”; that for `COc1ccccc1N1CCN(CCN2C(=O)CC3(CCCC3)CC2=O)CC1` was “inactive”.
As to `Nc1nc(Cl)nc2c1ncn2[C@@H]1O[C@H](COP(=O)(O)OP(=O)(O)OP(=O)(O)O)C(O)[C@H]1O` (stereo partly specified), the Potency entry is “inactive”.
Same read-out and setting: the value for `CCC1(O)CC2CN(CCc3c([nH]c4ccccc34)[C@@](C(=O)OC)(c3cc4c(cc3OC)N(C)C3[C@]45CCN4CC=C[C@@](CC)([C@@H](OC(C)=O)[C@]3(O)C(=O)OC)[C@H]45)C2)C1` (stereo partly specified) was “inactive”; that for `Nc1nc2ccc(Cl)cc2c2nc(-c3ccco3)nn12` was “inactive”.
